# POLI inh: DNA polymerase iota (human) inhibition | Q9UNA4 | Pol iota fluorescent replication assay, 10 min | Potency, µM (doses to about 115 µM), usual class: inhibitors | 390,000 compounds, 1% hits
# Target sequence (Q9UNA4 whole entry, looked up): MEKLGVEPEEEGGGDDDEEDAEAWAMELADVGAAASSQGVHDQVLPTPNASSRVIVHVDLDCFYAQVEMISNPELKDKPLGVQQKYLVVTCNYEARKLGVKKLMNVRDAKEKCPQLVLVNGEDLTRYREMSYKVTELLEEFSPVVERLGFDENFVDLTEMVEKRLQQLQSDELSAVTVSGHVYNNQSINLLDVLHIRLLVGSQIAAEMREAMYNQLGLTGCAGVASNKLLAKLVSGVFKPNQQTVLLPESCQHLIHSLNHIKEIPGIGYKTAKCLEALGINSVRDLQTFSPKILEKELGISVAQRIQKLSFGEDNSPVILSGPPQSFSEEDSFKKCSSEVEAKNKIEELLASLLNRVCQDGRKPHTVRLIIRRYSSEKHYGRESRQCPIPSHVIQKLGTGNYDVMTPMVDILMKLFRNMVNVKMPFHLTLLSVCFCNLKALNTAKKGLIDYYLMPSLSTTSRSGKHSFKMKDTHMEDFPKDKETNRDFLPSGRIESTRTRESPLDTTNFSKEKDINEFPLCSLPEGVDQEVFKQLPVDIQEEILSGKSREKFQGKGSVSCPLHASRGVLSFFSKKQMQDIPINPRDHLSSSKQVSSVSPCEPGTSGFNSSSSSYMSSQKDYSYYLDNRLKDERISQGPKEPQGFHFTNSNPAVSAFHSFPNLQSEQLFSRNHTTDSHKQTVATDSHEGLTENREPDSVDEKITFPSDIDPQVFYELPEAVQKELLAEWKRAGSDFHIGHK
#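 Fluorescent replication assay read twice, at 0 min and 10 min after adding 50 nM (final) substrate. Enzyme (10 nM) and compounds were first incubated 15 min at room temperature; enzyme-free buffer wells were negative controls.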
# WRN inhibitor: WRN helicase (human) inhibition. 360,000 compounds, 0.46% hits. Q14191. WRN helicase unwinding, fluorescent forked duplex, kinetic. AID 651768. Potency, µM (top dose mostly 114 µM), most hits filed as inhibitors; further: nearly all actives have a fitted effect of over 55% in size
#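 Fluorescence dequenching readout, ex 525 nm/em 598 nm, kinetic mode: forked duplex DNA (100 nM final) with adjacent fluorophore and quencher unwound by WRN (20 nM final) with 2 mM ATP. Compound preincubation 15 min, room temperature.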
# FEN1 inh: blocks human flap endonuclease 1. Recombinant FEN1 flap cleavage, fluorescence, 15 min. Potency, µM (series often up to 114 µM), hits mostly inhibitors. AID 588795. 390,000 compounds, 0.35% hits; further: nearly all actives have a fitted effect of over 65% in size
#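 Concentration–response screening of FEN1 (10 nM): 15 min compound preincubation at room temperature, reaction started with 50 nM substrate and read at 0 and 15 min. Corrected, normalized data were fitted by a four-parameter Hill equation.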
# POLK inh: inhibitors of human DNA polymerase kappa. Q9UBT6. purified Pol kappa, fluorescent DNA synthesis assay, 10 min. Potency, µM (top dose mostly 107 µM), actives largely listed as inhibitors. 400,000 compounds, 0.53% hits
#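 10 nM Pol kappa was preincubated with compounds for 15 min at room temperature. Reaction started with 50 nM (final) substrate. Fluorescence read kinetically at 0 and 10 min.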
# POLH inh: inhibitors of human DNA polymerase eta; Q9Y253; recombinant Pol eta, fluorescent DNA replication assay; Potency, µM (top dose mostly 114 µM), most hits filed as inhibitors; 390,000 compounds, 1.2% hits
#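 Pol eta at 10 nM preincubated with compounds 15 min at room temperature; reaction started with fluorescent substrate (50 nM final) and read kinetically at 0 and 10 min.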
# Pol beta inh: blocks human DNA polymerase beta activity; P06746; Pol beta primer extension/strand displacement, fluorescence kinetic; Potency, µM (titrated, usually from 114 µM), usual class: inhibitors; 340,000 compounds, 1.3% hits; AID 485314
#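 Reaction started by 50 nM substrate onto compound-treated Pol beta (10 nM, 15 min preincubation, room temperature); plates read at 0 min and 10 min. Normalized concentration-effect data fitted by four-parameter Hill equation.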
# Hits are given with their value; - = inactive; ? = inconclusive; . = not tested or not shown; [ ] = another dose, or the depositor's remark. A selection: hits, their analogues and other compounds. The true share with any hit is near 2.4%. The call rests on the fitted dose curve; in most records, active means well fitted curve in the direction sought with a large enough effect; inconclusive means small, poorly fitted or top-dose-only effect, or another doubt; inactive means no such curve, though single readings can be large; an effect the other way counts as inactive or inconclusive.
SMILES,POLI inh,WRN inhibitor,FEN1 inh,POLK inh,POLH inh,Pol beta inh
CCOc1ccc(N/C=C/C(=O)c2ccc(OC)c(OC)c2)cc1,-,-,-,-,-,-
COc1ccc(-n2c(SCc3ccccc3F)nc3c([nH]c4ccccc43)c2=O)cc1,-,.,-,-,-,-
O=C(CCc1ccc(O)c(O)c1)N/N=C/c1ccc2c(c1)OCO2,79µM,-[11.6 µM],-,?,-,71µM
Cc1cc(C)cc(Nc2cc(=O)n(C3CCCCC3)c(=O)[nH]2)c1,-,-,-,-,?,45µM
N#C/C(=N/Nc1ccc(OC(F)(F)F)cc1)C(N)=S,-,-,-,-,-,-
Cc1cc(C)c2c(n1)SCCN2C(=O)Nc1ccc(C(=O)Nc2cc(Cl)ccc2C)cc1,-,.,-,-,-,-
CC(=O)Nc1cc(-c2nc3ccccc3s2)ccc1C,-,.,-,-,.,-
CCn1c(SCC(=O)NCc2ccco2)nnc1-c1cccs1,-,-,-,-,-,32µM
CCCCNC(=O)c1sc(=S)n2c1[nH]c(=O)c1ccc(C(=O)NCCc3ccc(OC)c(OC)c3)cc12,14µM,-,-,?,18µM,?
O=C1N/C(=N/O)S/C1=C/c1cccc([N+](=O)[O-])c1,-,-,-,-,-,-
N#Cc1ccc(/C=C\c2nccc3c2[nH]c2ccccc23)cc1,?,-,-,-,-,18µM
CCOC(=O)c1c(NC(=O)COC(=O)c2ccc(NC(=O)CC#N)cc2)sc(C(=O)NC)c1C,?,?,?,?,10µM,.
COc1ccccc1OCCn1c(C(C)Oc2ccccc2)nc2ccccc21 (configuration not stated),-,.,-,?,?,-
CC(=O)Nc1ccc(NC(=O)CCc2c(C)nc3c(c(C)nn3-c3ccc(C)cc3)c2C)cc1,-,.,-,-,.,-
Cc1ccc(C2C(C#N)=C(N)Oc3n[nH]c(-c4cccs4)c32)cc1 (configuration not stated),-,-,-,-,-,-
COc1ccc(NC(=O)c2cc3c(=O)n(Cc4cccnc4)ccc3nc2C)c(OC)c1,-,.,-,-,-,-
Cn1cc(C(c2ccccc2OCC(=O)O)c2cn(C)c3ccccc23)c2ccccc21,-,79µM,-,-,-,-
O=C(C[n+]1ccncc1)c1ccc(Br)cc1,-,.,-,-,.,.
O=C1OC(/C(=C\Nc2cc(Cl)ccc2O)[N+](=O)[O-])c2ccccc21 (configuration not stated),?,-,-,-,22µM,-
O=C(c1ccco1)N1CCN(C(=O)c2cc(-c3ccncc3)nc3ccc(Br)cc23)CC1,-,-,-,-,?,.
O=C(O)CSc1ncnc2c1oc1ccccc12,-,-,-,-,-,-
Cc1cccc(C)c1NC(=O)CS(=O)CC(=O)Nc1ccc(N2CCOCC2)cc1 (configuration not stated),-,-,-,-,-,-
N=c1nc(-c2ccccc2)n(-c2ccccc2)s1,-,.,89µM,-,.,.
CCN(CC)C(=O)Oc1ccc2c(c1)O/C(=C\c1ccco1)C2=O,?,-,-,-,-,45µM
O=C(/C(=N/N=C/c1ccc(O)c(O)c1O)c1ccccc1)c1ccccc1,18µM,-,?,-,?,3.5µM
SMILES,POLI inh,WRN inhibitor,FEN1 inh,POLK inh,POLH inh,Pol beta inh
C(=C\c1ccnc2ccccc12)/c1ccc(N2CCN(c3ccc(/C=C/c4ccnc5ccccc45)cc3)CC2)cc1,-,.,-,-,.,.
Cc1ccc(C2CC(=O)Oc3cc(C)c(Cl)c(C)c32)cc1 (configuration not stated),.,.,.,-,.,.
Fc1ccc(C[n+]2csc3ccccc32)cc1,-,56µM,-,-,-,-
Cc1ccc(/C=C2\SC(=S)N(CCCC(=O)Nc3ccccc3C(=O)O)C2=O)cc1,-,-,?,-,?,-
COc1ccc(CN=Cc2c(C(=O)O)[nH]c3ccccc23)cc1,-,-,-,-,-,-
CCOc1ccc2nc3cc(NCc4ccc(OC)cc4)ccc3c(N)c2c1,-,35µM,22µM,-,79µM,28µM
